Test results: the supplement of paper PMC9334596
Values joined by “and” are separate entries in the source; they are usually repeats but may differ in a detail not shown here. Equal entries are not always repeated. Over roughly 5,300 compounds, “PER2::LUC luminescence relative to vehicle control” has its median near 0.96; the highest 2% begin near 1.3. The full list was thinned out, with the highest values kept by preference.

Test system: mPer2Luc MEF
Assay: PER2::LUC luminescence relative to vehicle control (fold of vehicle); higher = higher PER2::LUC reporter signal
Conditions: 10 µM
Outline: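 Mouse embryonic fibroblasts carrying the mPer2Luc reporter were seeded at ~3000 cells per well in 384-well plates, 48 h before compounds from commercial libraries were added at 10 μM. Cells were grown in DMEM with 10% FBS at 37 °C and 5% CO2. Luminescence was read with the ONE-Glo luciferase assay system 24 h and 30 h after treatment, followed by an alamarBlue viability assay. The value is PER2::LUC luminescence as fold of vehicle control.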

| Structure (SMILES) | PER2::LUC luminescence (time after treatment 24 h) | PER2::LUC luminescence (time after treatment 30 h) |
| --- | --- | --- |
| CCCCCCCCCCC1=C(C)C(=O)C(OC)=C(OC)C1=O | 1.02 | 0.992 |
| NS(=O)(=O)c1ccc(-c2c(-c3ccccc3)noc2C(F)F)cc1 | 1.04 | 1 |
| NC1(C(=O)O)CCc2cc(P(=O)(O)O)ccc21 (racemic) | 1.03 | 1.01 |
| N#Cc1cc(-c2ccnc(Nc3ccc(N4CCOCC4)cc3)n2)ccc1OC1CCOCC1 | 0.507 | 0.584 |
| CC(C)C1=CC2=CC[C@@H]3[C@](C)(CCC[C@@]3(C)C(=O)O)[C@H]2CC1 | 1.34 | 1.15 |
| COC(=O)C1=C(C)NC(C)=C(C(=O)OCCN(C)Cc2ccccc2)C1c1cccc([N+](=O)[O-])c1 (stereo not given) | 1.07 | 0.867 |
| CC1(C)S[C@@H]2[C@H](NC(=O)C(C(=O)O)c3ccccc3)C(=O)N2[C@H]1C(=O)O (stereo not given in full) | 1.05 | 1.03 |
| COc1ccc2oc(-c3ccccc3OC)cc(=O)c2c1 | 1.38 | 1.61 |
| COc1cc(C(=O)O)cc(OC)c1O | 1.06 | 1.08 |
| CCOc1ccccc1C(N)=O | 1.03 and 0.951 | 0.986 and 0.793 |
| CCC[C@@H]1C[C@@H](C(=O)N[C@@H]([C@H]2O[C@H](SC)[C@H](OP(=O)(O)O)[C@@H](O)[C@H]2O)[C@H](C)Cl)N(C)C1 | 1.07 | 1.01 |
| O=C1Nc2cc(Br)ccc2/C1=C1/Nc2ccccc2/C1=N\O | 0.773 | 1.09 |
| CC(C)CCCC(C)C1CCC2C3CCC4CC(O)CCC4(C)C3CCC12C (stereo not given) | 0.978 | 0.951 |
| C#CCCC(=O)O | 1.07 | 0.985 |
| N=C(NC(=O)c1nc(Cl)c(N)nc1N)Nc1ccccc1 | 1.32 | 1.39 |
| N[C@](CCCCB(O)O)(CCN1CCCCC1)C(=O)O | 1.07 | 1.08 |
| CCOc1ccc(C(=O)c2ccc(OC)c(O)c2O)cc1 | 0.983 | 0.916 |
| COc1c2c(cc3occ(-c4ccc5c(c4)OCO5)c(=O)c13)OC(C)(C)C=C2 | 0.833 | 0.876 |
| CNC(=O)[C@H]1O[C@@H](n2cnc3c(N)ncnc32)[C@H](O)[C@@H]1O | 1.11 | 1.03 |
| O=C1c2ccccc2C(=O)C1c1ccc(Br)cc1 | 0.477 | 0.974 |

| Structure (SMILES) | PER2::LUC luminescence (time after treatment 24 h) | PER2::LUC luminescence (time after treatment 30 h) |
| --- | --- | --- |
| COc1ccc(-c2coc3c(O)c(O)c(OC)cc3c2=O)cc1 | 1.31 | 1.23 |
| CC(C)=CCC/C(C)=C/CC/C(C)=C/CC/C(C)=C/C(=O)O | 1.07 | 0.976 |
| COc1cc2ncnc(Nc3cccc(I)c3)c2cc1OC | 0.808 | 0.774 |
| O=c1cc(-c2ccc(O)c(O[C@@H]3O[C@H](CO)[C@@H](O)[C@H](O)[C@H]3O)c2)oc2cc(O[C@@H]3O[C@H](CO)[C@@H](O)[C@H](O)[C@H]3O)cc(O)c12 | 1.07 | 1.04 |
| CC(C)C[C@H](NC(=O)[C@H](CCC(N)=O)NC(=O)[C@H](CCCCN)NC(=O)[C@H](CCC(N)=O)NC(=O)[C@@H](N)CCC(=O)O)C(=O)N[C@@H](CCC(N)=O)C(=O)O | 1.03 | 0.938 |
| CO[C@@H]1[C@@H](O[C@@H]2O[C@H](C)[C@@H](O[C@H]3C[C@@](C)(O)[C@@H](OC(=O)CC(C)C)[C@H](C)O3)[C@H](N(C)C)[C@H]2O)[C@@H](CC=O)C[C@@H](C)[C@@H](O)/C=C/C=C/C[C@@H](C)OC(=O)C[C@H]1O | 0.929 | 1.07 |
| CCOc1ccc2nc(S(N)(=O)=O)sc2c1 | 1.19 | 1.28 |
| O=C(OCc1ccccc1)c1ccccc1 | 1.05 | 1.03 |
| CCCCN(CCCC)S(=O)(=O)c1ccc(C(=O)O)cc1 | 0.899 | 1.04 |
| NC1(C(=O)O)C[C@@H](C(=O)O)[C@H](C(=O)O)C1 (racemic) | 0.98 | 0.892 |
| COc1ccc2[nH]c([S+]([O-])Cc3ncc(C)c(OC)c3C)nc2n1 (stereo not given) | 0.776 | 1.01 |
| NS(=O)(=O)C#Cc1ccccc1 | 1.18 | 0.903 |
| CCOC(=O)CCCCCCCCCCCN(C)C(=O)CO[C@H](C)[C@@H](C)OCC(=O)N(C)CCCCCCCCCCCC(=O)OCC | 1.2 | 1.08 |
| C/C1=C/CCC(C)(O)/C=C\C(C(C)C)C(OC(=O)c2ccc(O)cc2)C1 (stereo not given) | 1.06 | 1.07 |
| C[C@@H]1O[C@@H](O[C@@H]2[C@@H](O)[C@H](O)[C@@H](CO)O[C@H]2c2c(O)cc(O)c3c(=O)cc(-c4ccc(O)cc4)oc23)[C@H](O)[C@H](O)[C@H]1O | 1.04 | 0.979 |
| O=C1Nc2nc(-c3c(O)cccc3OCC3CC3)cc([C@@H]3CCCNC3)c2CO1 | 0.574 | 0.66 |
| CCOC(=O)c1cn(-c2c(F)c(F)c(C#N)c(F)c2F)c2c(F)c(F)c(F)cc2c1=O | 1.08 | 1.19 |
| COc1ccc2c(c1)OCc1c-2oc2cc(OC)ccc12 | 1.52 | 1.8 |
| OC[C@H]1O[C@@H](O[C@@H]2[C@@H](CO)OC(O)(CO)[C@H]2O)[C@H](O)[C@@H](O)[C@H]1O (mixture of isomers) | 1.12 | 1.37 |
| CCOc1ccc(C(Nc2ccccn2)c2ccc3ccc(C)nc3c2O)cc1C (stereo not given) | 1.13 | 1.13 |
